Hits are enriched below; roughly 18% of the tested compounds scored in any of these assays.
TDP1 cell CPT: growth inhibition of DT40 Tdp1-/-;hTDP1 cells with camptothecin (screen for TDP1 inhibitors); chicken DT40 Tdp1-/-;hTDP1 cells + 20 nM CPT, ATP luminescence, 48 h; Potency, µM (top dose mostly 46.2 µM), most hits filed as inhibitors; 420,000 tested, 12% active; AID 686979; also: nearly all actives have a fitted effect of over 55% in size
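Chicken DT40 Tdp1-/- cells complemented with human TDP1, 400 cells/well, exposed to compounds plus 20 nM camptothecin for at least 48 h at 37 C; viability read as ATP content by CellTiter-Glo luminescence.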
HepG2 viability: counter-screen for TGF-b inhibitors: cytotoxicity in HepG2 cells. Potency, µM (titrated, usually from 46.1 µM), most hits filed as cytotoxic. HepG2 CAGA-GFP viability, ATP luminescence, 18 h. 410,000 tested, 0.76% active
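HepG2 CAGA-GFP cells (1000/well, DMEM with 1% FBS) received compound, then TGF-beta at 500 pg/mL final, and were incubated 18 hours at 37 degrees C. Viability was read by CellTiter-Glo luminescence. Media-only wells were set as complete cell-killing and DMSO as no toxicity.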
DT40 TDP1 no CPT: qHTS for Inhibitors of human tyrosyl-DNA phosphodiesterase 1 (TDP1): qHTS in cells in absence of CPT. DT40 Tdp1-/- hTDP1 cells, no CPT, ATP luminescence, 48 h. Potency, µM (doses to about 46.2 µM), usual class: inhibitors. 420,000 tested, 15% active. AID 686978, 2013; also: nearly all actives have a fitted effect of over 55% in size
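Cells were dispensed at 400 per well, compounds added by pin tool, plates incubated ≥48 hr at 37 °C, then CellTiter-Glo added for 30 min at room temperature before luminescence reading. Line: DT40 Tdp1-/- complemented with hTDP1; camptothecin omitted.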
TDP1 inh: TDP1 (human) enzyme inhibition. Q9NUW8. recombinant TDP1, AlphaScreen DNA substrate cleavage. Potency, µM (series often up to 130 µM), usual class: inhibitors. 350,000 tested, 0.28% active. AID 485290; also: nearly all actives have a fitted effect of over 40% in size
Target sequence (Q9NUW8 whole entry, looked up): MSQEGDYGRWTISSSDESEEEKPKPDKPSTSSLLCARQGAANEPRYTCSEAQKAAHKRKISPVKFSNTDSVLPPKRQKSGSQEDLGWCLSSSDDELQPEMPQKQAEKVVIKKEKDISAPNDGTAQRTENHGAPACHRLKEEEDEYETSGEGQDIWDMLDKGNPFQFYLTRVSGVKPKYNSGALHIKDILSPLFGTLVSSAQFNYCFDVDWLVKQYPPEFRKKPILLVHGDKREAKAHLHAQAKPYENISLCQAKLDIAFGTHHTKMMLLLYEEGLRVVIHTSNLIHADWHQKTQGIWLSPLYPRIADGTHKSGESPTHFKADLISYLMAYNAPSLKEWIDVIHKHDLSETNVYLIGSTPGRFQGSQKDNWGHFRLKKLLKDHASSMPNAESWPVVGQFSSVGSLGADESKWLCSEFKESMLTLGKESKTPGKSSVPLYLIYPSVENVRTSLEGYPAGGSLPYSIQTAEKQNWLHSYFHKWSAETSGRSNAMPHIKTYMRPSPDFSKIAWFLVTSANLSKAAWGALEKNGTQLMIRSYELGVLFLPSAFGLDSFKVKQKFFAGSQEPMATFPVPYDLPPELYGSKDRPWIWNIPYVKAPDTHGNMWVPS
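Signal: AlphaScreen proximity between streptavidin donor and anti-FITC acceptor beads on intact substrate. Reaction: Tdp1 1 nM, substrate 15 nM final, 5 min RT after 15 min compound preincubation.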
TGFb SMAD3 inh: TGF-b pathway inhibition | 410,000 tested, 1.2% active | Potency, µM (top dose mostly 46.1 µM), actives largely listed as inhibitors | AID 588855 | HepG2 CAGA-GFP TGF-b/SMAD3 reporter, GFP fluorescence, 18 h; TGF-beta stimulated, 500 pg/mL final; also: nearly all actives have a fitted effect of over 65% in size
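GFP signal (ex488/em500-530) from TGF-beta-stimulated HEPG2 CAGA-GFP cells, 500 pg/mL final, 18 h at 37 degrees C in DMEM plus 1% FBS, normalized to unstimulated and DMSO-stimulated controls.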
IL1B secr inh: inflammasome signaling inhibition, IL-1 beta readout; THP-1 LPS/ATP IL-1B secretion, AlphaLISA, 16 h; hits give low values; activity change, % at 57.5 µM; 360,000 tested, 4.7% active; AID 743279; in the data active = activity change below about -50%; inconclusive = mostly about -30% to -49%
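THP-1 cells pretreated 1 hr with compounds (up to 57.5 uM final), then stimulated with LPS (250 ng/mL final) plus ATP (1.25 mM final); secreted IL-1B measured by AlphaLISA after 16 hr, decreased signal indicating inhibition.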
Hits are given with their value; - = inactive; ? = inconclusive; . = no result shown; [ ] = dose if it differs, or a comment. Unless noted, calls follow the shape of the dose curve; as a rule, active = well fitted curve in the direction sought with a large enough effect; inconclusive = small, poorly fitted or top-dose-only effect, or another doubt; inactive = no such curve, though single readings can be large; an effect the other way counts as inactive or inconclusive.

SMILES | TDP1 cell CPT | HepG2 viability | DT40 TDP1 no CPT | TDP1 inh | TGFb SMAD3 inh | IL1B secr inh
COc1ccc(-c2cc(C(=O)Nc3ccc(S(=O)(=O)Nc4onc(C)c4C)cc3)c3ccccc3n2)cc1OC | - | - | - | - | - | -
Cc1cccc(CNC(=O)c2oc3c(c2C)-c2nn(Cc4cccc(Cl)c4)cc2CC3)c1 | ? | - | 29.1µM | - | ? | .
O=C(CSc1nc2c([nH]c3ccccc32)c(=O)n1-c1ccc(F)cc1)NC1CCCCC1 | 14.6µM | - | ? | - | ? | .
COc1ccc(-c2c(-c3ccc(S(C)(=O)=O)cc3)sc3ccc(OC)cc23)cc1 | ? | - | 13µM | - | - | -
COc1cc(NC(=O)C2CCCN(c3ncnc4c3nc3n4CCCCC3)C2)cc(OC)c1OC (centres undefined) | ? | - | ? | - | - | -
Cc1noc(C)c1S(=O)(=O)N(CC(=O)Nc1ccc(F)cc1F)c1ccc(C(C)C)cc1 | ? | - | 20.6µM | - | ? | .
CN1CCC(N(C)C(=O)c2ccc(Cl)c(S(=O)(=O)N3CCc4ccccc43)c2)CC1 | ? | - | ? | - | - | -50
COc1cc(NC(=O)CCCN2C(=O)CCn3nc(-c4cn(C)c5ccccc45)cc32)cc(OC)c1 | ? | - | 18µM | - | ? | .
Cc1ccc(C)c(-n2nnc(C(=O)Nc3ccc(Br)cc3)c2C)c1 | 10µM | - | 5.2µM | - | ? | .
Cc1cc(C)cc(NC(=O)C2CCN(C(=O)c3cccs3)CC2)c1 | ? | - | - | - | - | -
CCCCCCOC(=O)c1ccc(OC(=O)c2cccnc2)cc1 | - | - | - | - | - | ?
Clc1cc(Br)ccc1OCCOCCN1CCCC1 | ? | - | ? | - | - | -90.7
Cc1cc(SCC(=O)c2cc(C)n(C)c2C)nc2ccccc12 | - | - | - | - | ? | -
Cc1ccc2cccnc2c1 | . | . | . | - | . | .
CC(C)C(NC(=O)c1ccc(C(C)(C)C)cc1)C(=O)Nc1cccc(S(N)(=O)=O)c1 (centres undefined) | - | - | - | - | - | -52
COc1cc(C2NC(=S)NC(C)=C2C(=O)Nc2cc(C)cc(C)c2)ccc1O (centres undefined) | - | - | - | - | - | -
O=C(O)C1CCCN1c1nc(C(F)(F)F)nc2ccccc12 (centres undefined) | - | - | - | - | - | -
CC(/C=C/C=C/c1ccccc1)=N/NC(=O)c1ccc2c(c1)OCCO2 | - | 11µM | - | - | - | -
CNc1ncnc2c1ncn2[C@H]1CN(Cc2cccc3ccccc23)C[C@@H](CO)O1 | 23µM | - | ? | . | - | -
C=CCn1c(Cn2c(-c3cnccn3)nc3ccccc32)nc2ccccc21 | - | . | ? | . | . | -
COc1ccc(CC(=O)NCCc2csc(-c3ccc(C(F)(F)F)cc3)n2)cc1 | . | - | . | - | - | .
Cc1nn(-c2ccccc2)c(C)c1S(=O)(=O)O | - | - | - | 25µM | - | -
CCOc1ccc2oc(-c3ccccc3)c(C(=O)N3CCN(C)CC3)c2c1 | 23µM | - | ? | - | - | -
O=C1C(O)CCN1C1CCCCC1 (centres undefined) | - | - | - | . | - | -
O=C(NC1CCCCCCC1)C1c2ccccc2C(=O)N1Cc1ccco1 (centres undefined) | - | - | - | - | - | -
SMILES | TDP1 cell CPT | HepG2 viability | DT40 TDP1 no CPT | TDP1 inh | TGFb SMAD3 inh | IL1B secr inh
COc1cccc2c1cc1c(=O)n(CC(=O)N3CCC(C)CC3)nc(C)n12 | - | - | ? | - | - | -
Cc1cc(NC(=O)c2ccc3nc(-c4ccccc4)c(-c4ccccc4)nc3c2)no1 | - | - | - | - | - | -
O=C(c1cc([N+](=O)[O-])ccc1N1CCOCC1)N1CCN(c2ccc([N+](=O)[O-])cc2)CC1 | 13µM | - | 15µM | - | - | -
CCOc1ccc(CNC(=O)CCCn2nc(CC)n3c(cc4occc43)c2=O)cc1 | ? | - | ? | - | - | -
CC(C)(C)c1ccc(OCc2ccc(C(=O)N/N=C3\CC4CC=CC34)cc2)cc1 (centres undefined) | 13µM | - | 15µM | - | - | -
Cc1oc2ccc(OS(C)(=O)=O)cc2c1C(=O)OC(C)C | ? | - | ? | - | - | -
COC(=O)c1c(NC(=S)NNC(=O)c2ccc(Cl)s2)sc(C(=O)N(C)C)c1C | ? | - | - | - | - | -
O=[N+]([O-])c1cnccc1-n1nnc2ccccc21 | 16µM | . | 18µM | . | . | -116
COc1ccc(CCNc2oc(/C=C/c3cc(OC)c(OC)c(OC)c3)nc2C#N)cc1OC | 13µM | - | 12µM | - | - | .
CC(C)=CCC/C(C)=C/C=C/C1=CC2(C)CC1(C)C(/C=C(\C)CCC=C(C)C)CC2=O (centres undefined) | . | . | . | -[21 µM] | . | .
CCc1nc2ccccc2n1CC(=O)NC1CCS(=O)(=O)C1 (centres undefined) | - | - | - | - | - | -
C=CCC(CC=C)(CNC(=O)C(=O)Nc1ccc(Br)cc1)c1ccc(OC)c(OC)c1 | - | - | ? | - | - | .
Cc1ccc(C)c(OCC(=O)Nc2ccccc2N2CCCC2)c1 | ? | - | ? | - | - | -
Cc1ccc(N(C(=O)C2CCCC2)C2C=CS(=O)(=O)C2)cc1C (centres undefined) | - | - | - | - | - | -
CCO[C@H]1OC(C(=O)N2CCN(C)CC2)=C[C@@H](c2ccc(C(F)(F)F)cc2)[C@@H]1CCCO | - | - | - | - | - | -
CC(/C=C\C=C\c1ccccc1)=N\NC(=O)c1cncc(Br)c1 | 7.3µM | - | 7.3µM | - | - | -
COc1ccc(NC(=O)C2(C)CCN2Cc2cccc(OC)c2OC)cc1OC (centres undefined) | ? | - | 16µM | . | - | -
CSc1ccc(S(=O)(=O)NCC(=O)OCC(=O)N2CCCC2=O)cc1[N+](=O)[O-] | ? | - | ? | - | ? | -96
OC[C@@H]1[C@@H](c2ccccc2)C(c2ccccc2)=NN1c1ccccc1 | ? | - | 16µM | - | ? | -
Cc1cc(C(=O)OC(C(=O)Nc2ccc(C)c(Cl)c2)c2ccccc2)c(C)o1 (centres undefined) | 23µM | - | 29µM | - | ? | -
COc1ccc(NC(=O)Nc2cc(C)cc(C)c2)cn1 | - | - | ? | . | - | -
CCOc1ccccc1CNCc1c(C(=O)O)n(Cc2ccc(F)cc2)c2cc(C)ccc12 | 13µM | - | 5.8µM | - | - | .

Bioassay records deposited in PubChem by National Center for Advancing Translational Sciences (NCATS).
